System: SARS-CoV-2 low-rank motif (SARS-low)
Assay: normalised indicator fluorescence (fraction of RNA + indicator signal without compound); higher = less displacement of indicator (weaker competition)
Conditions: compound concentration: 5 uM, 30 min
In short: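 For the displacement screen, RNA and a TO-PRO-1 or TO-PRO-3 indicator were held in 20 mM phosphate pH 7.0 with 20 mM NaCl and 80 mM KCl in 96-well plates. After adding 0.25 μL of each 1 mM DMSO stock (about 5 uM final) and waiting 30 min, fluorescence was measured on an Infinite 200 PRO with excitation at 485 or 620 nm. Each value is the mean of two independent experiments, expressed as blank-subtracted indicator fluorescence relative to the no-compound RNA-plus-indicator signal.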

[1] = indicator: TO-PRO-1 0.1 uM, RNA concentration: 0.1 uM
[2] = indicator: TO-PRO-3 0.5 uM, RNA concentration: 0.5 uM

Work on `CC1=NN(c2ccccc2)C(=O)C1` [Edaravone] yielded a normalised indicator fluorescence [1] of 1.13 and a normalised indicator fluorescence [2] of 1.32.
Work on `OC[C@H]1O[C@@H](Oc2ccc(O)cc2)[C@H](O)[C@@H](O)[C@@H]1O` [Arbutin] yielded a normalised indicator fluorescence [1] of 1.1 and a normalised indicator fluorescence [2] of 1.25.
`CC(C)(O)[C@@H]1CC[C@](C)([C@H]2[C@@H](O)C[C@@]3(C)[C@@H]4C[C@H](O)[C@H]5C(C)(C)[C@@H](O[C@@H]6OC[C@@H](O)[C@H](O)[C@H]6O[C@@H]6O[C@H](CO)[C@@H](O)[C@H](O)[C@H]6O)CC[C@@]56C[C@@]46CC[C@]23C)O1` [Astragaloside III] was tested, and the normalised indicator fluorescence [1] was 1.03 and the normalised indicator fluorescence [2] was 0.988.
`COc1ccc(O)cc1` [4-Methoxyphenol] was tested, and the normalised indicator fluorescence [1] was 1.12 and the normalised indicator fluorescence [2] was 1.27.
In the case of `CNc1ccc([N+](=O)[O-])c(Nc2ccc3[nH]ncc3c2)n1`, the normalised indicator fluorescence [1] is reported as 1.01 and the normalised indicator fluorescence [2] is reported as 1.14.
`Fc1ccc(-c2nc3n(c2-c2ccncc2)CCS3)cc1` was tested, and the normalised indicator fluorescence [1] was 1.3 and the normalised indicator fluorescence [2] was 1.15.
Molecule `CC(=O)c1ccc(S(=O)(=O)NC(=O)NC2CCCCC2)cc1` [Acetohexamide] has a normalised indicator fluorescence [1] of 0.998 and a normalised indicator fluorescence [2] of 1.12.
For `O=C1C[C@@H](c2ccc(O)cc2)Oc2cc(O)cc(O)c21` [Naringenin], the normalised indicator fluorescence [1] was 1.03 and the normalised indicator fluorescence [2] was 1.12.
Work on `Cc1cc(C(C)(C)C)c(O)c(C(C)(C)C)c1` yielded a normalised indicator fluorescence [1] of 1.26 and a normalised indicator fluorescence [2] of 1.23.
`CC1(C)C=Cc2c(ccc3c2OC[C@@H](c2ccc(O)cc2O)C3)O1` [Glabridin] gave a normalised indicator fluorescence [1] of 1.12 and a normalised indicator fluorescence [2] of 1.2.
In the case of `N#Cc1c(NC(=O)c2cccc3ccccc23)sc2c1CCCC2`, the normalised indicator fluorescence [1] is reported as 1.03 and the normalised indicator fluorescence [2] is reported as 1.1.
`C[C@H]1Oc2cc(cnc2N)-c2c(nn(C)c2C#N)CN(C)C(=O)c2ccc(F)cc21` [Lorlatinib] gave a normalised indicator fluorescence [1] of 1.13 and a normalised indicator fluorescence [2] of 1.23.
`C[C@@H]1O[C@@H](O[C@H]2[C@H](Oc3cc(O)c4c(c3)O[C@H](c3ccc(O)cc3)CC4=O)O[C@H](CO)[C@@H](O)[C@@H]2O)[C@H](O)[C@H](O)[C@H]1O` [Naringin] showed a normalised indicator fluorescence [1] of 1.14 and a normalised indicator fluorescence [2] of 1.13.
`COC1=CC(=O)c2ccccc2C1=O` [2-Methoxynaphthoquinone] was tested, and the normalised indicator fluorescence [1] was 1.19 and the normalised indicator fluorescence [2] was 1.12.
Molecule `O=C(Nc1ccc2[nH]nc(-c3ccncc3)c2c1)[C@@H]1CCN(CC(=O)N2CCN(c3ccc(-c4ncccn4)cc3)CC2)C1` has a normalised indicator fluorescence [1] of 1.11 and a normalised indicator fluorescence [2] of 1.26.
`Oc1ccc(-c2nc(-c3ccc(F)cc3)c(-c3ccncc3)[nH]2)cc1` showed a normalised indicator fluorescence [1] of 1.2 and a normalised indicator fluorescence [2] of 1.23.
Molecule `Oc1cc(O)c2c(c1)O[C@H](c1ccc(O)c(O)c1)[C@@H](O)C2` [(+)-Catechin Hydrate] has a normalised indicator fluorescence [1] of 0.966 and a normalised indicator fluorescence [2] of 1.16.
In the case of `CCc1oc2ccccc2c1C(=O)c1cc(Br)c(O)c(Br)c1` [Benzbromarone], the normalised indicator fluorescence [1] is reported as 1.02 and the normalised indicator fluorescence [2] is reported as 1.4.
`CC(C)OC(=O)CCC/C=C\C[C@@H]1[C@@H](CC[C@@H](O)CCc2ccccc2)[C@H](O)C[C@@H]1O` [Latanoprost] was tested, and the normalised indicator fluorescence [1] was 1.12 and the normalised indicator fluorescence [2] was 1.2.
Molecule `COC1=C2C[C@@H](C)C[C@H](OC)[C@H](O)[C@@H](C)/C=C(\C)[C@H](OC(N)=O)[C@@H](OC)/C=C\C=C(/C)C(=O)NC(=CC1=O)C2=O` [Geldanamycin] has a normalised indicator fluorescence [1] of 1.15 and a normalised indicator fluorescence [2] of 1.36.
With `[I-].[K+]` [Potassium iodide] the normalised indicator fluorescence [1] was 1.21 and the normalised indicator fluorescence [2] was 1.29.
